This is an account of results in PubChem BioAssay (NCI).

Where “and” joins values, the source holds several entries; their conditions need not be identical. Equal entries are not always repeated. The panel holds about 79,000 compounds, 15% with a hit somewhere; the sample as a whole holds those more often. More than one record can exist for a structure, and the calls need not agree. Calls of active or inactive are those of the source. Rule as the data show it: active = growth inhibition above about 70%; inactive = the rest.

The nature of the first assay: NCI Yeast Anticancer Drug Screen. Data for the mec2-1 strain (AID 157). Conditions: S. cerevisiae mec2-1 strain, at 50.0 µM, stronger effect = higher value. In short, it runs like this:
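Growth inhibition is read against vehicle-treated controls after compound exposure of the mec2-1 yeast strain, which is defective in DNA damage repair or cell cycle control.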
As for `Oc1c(Cl)cc(Cl)cc1Cc1cc(Cl)cc(Cl)c1O`, the growth inhibition is 98.8% (active) and 99.2% (active).

With `COc1cc(OC)c(OC)cc1/C=C\c1ccnc2ccccc12`, the growth inhibition is 37% (inactive).

In the case of `CC(C)C1=CC23CCC4C(C)(C(=O)O)CCCC4(C)C2CC1C1C(=O)OC(=O)C13` (stereo unspecified), the growth inhibition is 99.5% (active) and 99.7% (active).

Turning to `CN(C)c1nc(N)c(C#N)c(C#N)c1C#N`, the growth inhibition is 88.2% (active).

With `C/C(=N\NC(=S)N1CCN(c2ccccn2)CC1)c1nccs1`, the growth inhibition was 91.6% (active).

`CCCCCCCCCCCCCCCCCCOCC(COP(=O)([O-])OCC[N+](C)(C)C)OC` (stereo unspecified): the growth inhibition was 91.4% (active) and -4.35% (inactive).

On to `COc1ccc2nc(C)cc(NCCCCCCCCCNc3cc(C)nc4ccc(OC)cc34)c2c1`, for which the growth inhibition is 87.9% (active).

With `CC1CC[P+](c2ccccc2)(c2ccccc2)c2c1ccc1ccccc21` (stereo unspecified), the growth inhibition was 90.2% (active).

For `CC(C)C1=C(O)C2=C(C(=O)C1=O)C1(C)CCCC(C)(C)C1CC2O` (stereo unspecified), the growth inhibition is 22.1% (inactive) and -9.35% (inactive).

Take `CC(=O)[O-].[O-]c1c(Cl)cc(Cl)cc1/C=N/Nc1ccccn1.[Zn+2]`: the growth inhibition is 87.8% (active).

With `O=C(c1ccccc1)C(c1ccccc1)C(O)c1ccc([N+](=O)[O-])cc1` (stereo unspecified), the growth inhibition was 98.4% (active) and 99.5% (active).

Consider `Clc1nc(Cl)c(Cl)c(Cl)n1`, for which the growth inhibition is 72.5% (active).

With `COc1cccc2c1C(=O)c1c(O)c3c(c(O)c1C2=O)C[C@@](O)(C(C)=O)C[C@@H]3OC1CC(N(C)C)C(O)C(C)O1` (stereo partly specified), the growth inhibition is 90.3% (active).

Regarding `CN1C(c2ccccc2)CC(=NOCc2ccccc2)CC1c1ccccc1` (stereo unspecified), the growth inhibition was 83.8% (active).

As to `Cc1ccc(NCCN(C)C)c2c(=O)c3cc(O)ccc3sc12`, the growth inhibition was 91.3% (active).

With `N#CC1(C2SCCS2=O)C2=C(C(=O)c3ccccc3C2=O)N2CCCC21` (stereo unspecified), the growth inhibition is 77.2% (active).

For `CCN(CC)CCC(=O)/C=C/c1ccccc1`, the growth inhibition was 99.6% (active) and 56.1% (inactive).

Consider `CC1(O)Cc2c(O)c3c(c(O)c2CC1O)C(=O)C=CC3=O` (stereo unspecified), for which the growth inhibition was 69.2% (inactive).

Consider `Cc1ccc2c(c1)C1(C)OC(C=CC1=O)O2` (stereo unspecified), for which the growth inhibition is 91% (active).

In the case of `Fc1cccc(CSC(=S)Nc2ccc(F)c(F)c2)c1`, the growth inhibition is 99.8% (active).

Consider `CCN(CCO)CCNc1ccc(C)c2sc3ccccc3c(=O)c12`, for which the growth inhibition is 90.7% (active).

For `Cc1n(-c2ccccc2)c2c([n+]1Cc1ccc([N+](=O)[O-])cc1)C(=O)c1ccccc1C2=O`, the growth inhibition is 89% (active).

Take `CC(=O)OC1COC(n2c(N)c(C#N)c(-c3ccccc3)c(C#N)c2=S)C(OC(C)=O)C1OC(C)=O` (stereo unspecified): the growth inhibition was 16.4% (inactive) and 40.7% (inactive).

Turning to `O=c1[nH]c2cc([N+](=O)[O-])ccc2nc1/C=C(\O)c1ccc([N+](=O)[O-])cc1`, the growth inhibition was 16.1% (inactive) and -6.35% (inactive).

On to `Cc1n(Cc2ccccc2)c2c([n+]1C)C(=O)c1ccccc1C2=O`, for which the growth inhibition is 91.8% (active).

Turning to `CS(=O)(=O)OCCN(CCOS(C)(=O)=O)c1ccc(C=Nc2ccc(-c3csc(Cc4ccccc4)n3)cc2)c(Cl)c1`, the growth inhibition is 76.6% (active).

On to `CCCCCCCCCCS(=O)CC(CO)NC(=O)/C=C/c1c(C)[nH]c(=O)[nH]c1=O` (stereo unspecified), for which the growth inhibition was 89.8% (active).

With `C/C(=N\O)c1cc(Br)cc([N+](=O)[O-])c1O`, the growth inhibition is 4.15% (inactive).

`COc1cc2c(c(OC)c1OC)-c1ccc(SC)c(=O)cc1C(NC(=O)c1ccccc1)CC2` (stereo unspecified): the growth inhibition was 86.9% (active).

Take `COc1cccc2c1C(=O)c1c(O)c3c(c(O)c1C2=O)C[C@@](O)(C(C)=O)C[C@@H]3OC1CC(O)C(O)C(C)O1` (stereo partly specified): the growth inhibition is 88.3% (active).

With `CCCCCCCc1c(Cl)nc(Cl)nc1Cl`, the growth inhibition was 88.3% (active).

Consider `O=C1/C(=C/c2ccc(Cl)cc2)CNC/C1=C\c1ccc(Cl)cc1`, for which the growth inhibition is 81.8% (active) and 89.5% (active).

In the case of `O=C1C(Cl)=C(N2CCN(C3=C(Cl)C(=O)c4ccccc4C3=O)CC2)C(=O)c2ccccc21`, the growth inhibition is 87.8% (active).

In the case of `O=C1c2ccccc2-n2c1nc1ccccc1c2=O`, the growth inhibition is 57% (inactive).

`Nc1ccc(Cn2ccc3c4c(N)nc(N)nc4ccc32)cc1`: the growth inhibition was 68.3% (inactive).

As to `Nc1nc(N)c2c(Cl)c(CNc3ccc(Cl)c(Cl)c3)ccc2n1`, the growth inhibition is 91% (active).

On to `Cc1cc(NCCCCCCCNc2cc(C)nc3cc([N+](=O)[O-])ccc23)c2ccc([N+](=O)[O-])cc2n1`, for which the growth inhibition was 77% (active).

In the case of `CCCCCCCCCCCCCCCCCC(=O)NCCO`, the growth inhibition was -6.6% (inactive) and -7.3% (inactive).

The nature of a further assay: NCI Yeast Anticancer Drug Screen. Data for the sgs1 mgt1 strain (AID 161).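 Also: 0% = growth of cultures given vehicle only.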 The conditions noted are these: S. cerevisiae sgs1 mgt1 strain, at 5.0 µM (retest, dose inferred, filed as 0.5), stronger effect = higher value. In short, it runs like this: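 Percent growth inhibition was derived by comparing compound-exposed mutant yeast with vehicle-exposed cultures. The strain carries alterations in DNA damage repair.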
Regarding `Oc1c(Cl)cc(Cl)cc1Cc1cc(Cl)cc(Cl)c1O`, the growth inhibition is 92% (active) and 85% (active).

On to `COc1cc(OC)c(OC)cc1/C=C\c1ccnc2ccccc12`, for which the growth inhibition is 10% (inactive).

Take `CC(C)C1=CC23CCC4C(C)(C(=O)O)CCCC4(C)C2CC1C1C(=O)OC(=O)C13` (stereo unspecified): the growth inhibition was 87% (active).

For the compound `CN(C)c1nc(N)c(C#N)c(C#N)c1C#N`, the growth inhibition is 11% (inactive).

As to `C/C(=N\NC(=S)N1CCN(c2ccccn2)CC1)c1nccs1`, the growth inhibition was 43% (inactive).

In the case of `CCCCCCCCCCCCCCCCCCOCC(COP(=O)([O-])OCC[N+](C)(C)C)OC` (stereo unspecified), the growth inhibition was -13% (inactive).

`COc1ccc2nc(C)cc(NCCCCCCCCCNc3cc(C)nc4ccc(OC)cc34)c2c1`: the growth inhibition was -2% (inactive).

`CC1CC[P+](c2ccccc2)(c2ccccc2)c2c1ccc1ccccc21` (stereo unspecified): the growth inhibition was 81% (active).

In the case of `CC(C)C1=C(O)C2=C(C(=O)C1=O)C1(C)CCCC(C)(C)C1CC2O` (stereo unspecified), the growth inhibition is 48% (inactive).

Consider `CC(=O)[O-].[O-]c1c(Cl)cc(Cl)cc1/C=N/Nc1ccccn1.[Zn+2]`, for which the growth inhibition was 4% (inactive).

Regarding `O=C(c1ccccc1)C(c1ccccc1)C(O)c1ccc([N+](=O)[O-])cc1` (stereo unspecified), the growth inhibition is 6% (inactive) and -14% (inactive).

Turning to `Clc1nc(Cl)c(Cl)c(Cl)n1`, the growth inhibition was 5% (inactive).

With `COc1cccc2c1C(=O)c1c(O)c3c(c(O)c1C2=O)C[C@@](O)(C(C)=O)C[C@@H]3OC1CC(N(C)C)C(O)C(C)O1` (stereo partly specified), the growth inhibition was 99% (active).

As for `CN1C(c2ccccc2)CC(=NOCc2ccccc2)CC1c1ccccc1` (stereo unspecified), the growth inhibition was 76% (active).

Turning to `Cc1ccc(NCCN(C)C)c2c(=O)c3cc(O)ccc3sc12`, the growth inhibition was 10% (inactive).

Regarding `N#CC1(C2SCCS2=O)C2=C(C(=O)c3ccccc3C2=O)N2CCCC21` (stereo unspecified), the growth inhibition is 23% (inactive).

Regarding `CCN(CC)CCC(=O)/C=C/c1ccccc1`, the growth inhibition is 60% (inactive).

`CC1(O)Cc2c(O)c3c(c(O)c2CC1O)C(=O)C=CC3=O` (stereo unspecified): the growth inhibition was 4% (inactive).

Consider `Cc1ccc2c(c1)C1(C)OC(C=CC1=O)O2` (stereo unspecified), for which the growth inhibition is 91% (active).

On to `Fc1cccc(CSC(=S)Nc2ccc(F)c(F)c2)c1`, for which the growth inhibition was 10% (inactive).

As for `CCN(CCO)CCNc1ccc(C)c2sc3ccccc3c(=O)c12`, the growth inhibition is 9% (inactive).

With `Cc1n(-c2ccccc2)c2c([n+]1Cc1ccc([N+](=O)[O-])cc1)C(=O)c1ccccc1C2=O`, the growth inhibition is -10% (inactive).

Consider `CC(=O)OC1COC(n2c(N)c(C#N)c(-c3ccccc3)c(C#N)c2=S)C(OC(C)=O)C1OC(C)=O` (stereo unspecified), for which the growth inhibition was -7% (inactive) and 2% (inactive).

`O=c1[nH]c2cc([N+](=O)[O-])ccc2nc1/C=C(\O)c1ccc([N+](=O)[O-])cc1`: the growth inhibition was 13% (inactive).

For `Cc1n(Cc2ccccc2)c2c([n+]1C)C(=O)c1ccccc1C2=O`, the growth inhibition was 55% (inactive).

With `CS(=O)(=O)OCCN(CCOS(C)(=O)=O)c1ccc(C=Nc2ccc(-c3csc(Cc4ccccc4)n3)cc2)c(Cl)c1`, the growth inhibition is -22% (inactive).

As to `CCCCCCCCCCS(=O)CC(CO)NC(=O)/C=C/c1c(C)[nH]c(=O)[nH]c1=O` (stereo unspecified), the growth inhibition was 68% (inactive).

On to `C/C(=N\O)c1cc(Br)cc([N+](=O)[O-])c1O`, for which the growth inhibition is 3% (inactive).

For `COc1cc2c(c(OC)c1OC)-c1ccc(SC)c(=O)cc1C(NC(=O)c1ccccc1)CC2` (stereo unspecified), the growth inhibition was 5% (inactive).

As to `COc1cccc2c1C(=O)c1c(O)c3c(c(O)c1C2=O)C[C@@](O)(C(C)=O)C[C@@H]3OC1CC(O)C(O)C(C)O1` (stereo partly specified), the growth inhibition is 25% (inactive).

Turning to `CCCCCCCc1c(Cl)nc(Cl)nc1Cl`, the growth inhibition was 3% (inactive).

With `O=C1/C(=C/c2ccc(Cl)cc2)CNC/C1=C\c1ccc(Cl)cc1`, the growth inhibition was 88% (active) and 58% (inactive).

Regarding `O=C1C(Cl)=C(N2CCN(C3=C(Cl)C(=O)c4ccccc4C3=O)CC2)C(=O)c2ccccc21`, the growth inhibition was 44% (inactive).

As for `O=C1c2ccccc2-n2c1nc1ccccc1c2=O`, the growth inhibition is 21% (inactive).

For the compound `Nc1ccc(Cn2ccc3c4c(N)nc(N)nc4ccc32)cc1`, the growth inhibition is 7% (inactive).

Turning to `Nc1nc(N)c2c(Cl)c(CNc3ccc(Cl)c(Cl)c3)ccc2n1`, the growth inhibition is 81% (active).

For `Cc1cc(NCCCCCCCNc2cc(C)nc3cc([N+](=O)[O-])ccc23)c2ccc([N+](=O)[O-])cc2n1`, the growth inhibition was 5% (inactive).

For the compound `CCCCCCCCCCCCCCCCCC(=O)NCCO`, the growth inhibition was 0% (inactive).
